# Results from PubChem BioAssay (NCI).
# About 83,000 compounds went through this panel and 20% of them were active in at least one assay; those are over-represented in the sample as a whole.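 Values shown are percent growth following 48 h exposure of cells in 96-well plates to a single concentration of compound; below 10 was considered active.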 Values without a mark were called inactive. The source made the active and inactive calls.
# Columns and labels:
# Experiment in all cases: NCI-60 one-dose screen, 48 h (100 = growth as untreated, 0 = no growth, -100 = all killed)
# Settings in all cases: 10 µM unless noted
# [1] = system: DU-145 prostate
# [2] = system: K-562 leukemia
# [3] = system: MALME-3M melanoma
# [4] = system: MDA-MB-231 breast
# [5] = system: RXF 393 renal
# [6] = system: SF-268 CNS
# [7] = system: SF-295 CNS
# [8] = system: UACC-257 melanoma
# [9] = system: M14 melanoma
# [10] = system: HCT-15 colon
# [11] = system: HT29 colon
# [12] = system: SNB-75 CNS
# [13] = system: SNB-19 CNS
# [14] = system: U251 CNS
# [15] = system: PC-3 prostate
# [16] = system: SK-MEL-5 melanoma
# [17] = system: UACC-62 melanoma
# [18] = system: LOX IMVI melanoma
# [19] = system: SK-MEL-28 melanoma
Structure (SMILES),growth [1],growth [2],growth [3],growth [4],growth [5],growth [6],growth [7],growth [8],growth [9],growth [10],growth [11],growth [12],growth [13],growth [14],growth [15],growth [16],growth [17],growth [18],growth [19]
CCOC(=O)c1c2c(n3ccc(NC(=O)CCN4CCOCC4)cc13)C(=O)c1ncccc1C2=O,45.8%,19.8%,42.6%,26%,63%,39%,49.3%,32%,24.6%,33.9%,32.7%,52.7%,54.6%,41.5%,51%,42.3%,27.7%,15%,77.8%
CC/C=C\C[C@H](O)C/C=C1/C(=O)C=C[C@@H]1C/C=C\CCCC(N)=O,18.8%,-1.14% (active),-14.8% (active),20.4%,-81% (active),27.3%,-22.2% (active),-11.7% (active),1.88% (active),-36.8% (active),-1.88% (active),69.3%,26.9%,0.507% (active),19.6%,-94.8% (active),-45.8% (active),-56.2% (active),-14.5% (active)
CCCCNC(=O)NS(=O)(=O)c1ccc(N2N=C(c3cc(C)ccc3C)CC2c2cc(OC)c(OC)c(OC)c2)cc1 (stereo not drawn),88.9%,36.1%,25.3%,79.4%,44.7%,66%,8.51% (active),59.3%,8.53% (active),48.6%,72.2%,51.1%,68%,51.3%,36.9%,6.28% (active),49.5%,9.68% (active),18.6%
Cc1[nH]n(-c2ccccc2)c2nc3nncc3c(-c3ccc(Cl)cc3)c12,103%,95.8%,132%,106%,107%,98.9%,105%,101%,114%,94.1%,79.7%,104%,100%,99.2%,73.1%,104%,91.5%,89%,104%
CCOC(=O)C(Cc1cc(I)c(O)c(I)c1)NC(=O)c1ccccc1 (stereo not drawn),109%,97.1%,99.5%,102%,99.1%,102%,101%,92.7%,99.3%,98.6%,99.9%,94.5%,99.3%,33.6%,99.1%,100%,92.2%,103%,101%
O=C1c2cc3c(cc2-c2c1c1cc(F)c(F)cc1c(=O)n2C[C@H](O)CO)OCO3,1.97% (active),6.33% (active),-21.3% (active),5.4% (active),-51.5% (active),6.49% (active),-7.95% (active),-37.2% (active),1.79% (active),1.58% (active),0.994% (active),4.14% (active),6.51% (active),-15.5% (active),8.59% (active),-91.5% (active),-48.2% (active),-45.4% (active),10.1%
Nc1nc2c(c3ncccc13)C(c1ccc(Cl)c(Cl)c1)Cc1ncccc1-2 (stereo not drawn),35.5%,11%,47.1%,28.9%,-25.4% (active),44.8%,1.19% (active),35.4%,20%,18.2%,6.39% (active),16.4%,32.1%,16.9%,19.5%,19.8%,26.6%,28%,49.2%
COc1ccc(-c2c3c(nc4n[nH]c(-c5ccc(Cl)cc5)c24)-c2ccccc2C(=O)C3=O)cc1,22.4%,4.49% (active),-32.4% (active),-28% (active),14.1%,-38.8% (active),77.4%,11%,-28.4% (active),21.6%,-11.8% (active),54.3%,44.3%,-40.2% (active),7.97% (active),5.41% (active),-33.7% (active),-50.9% (active),30.4%
Cn1c(=O)c2[nH]c(C(O)C(O)C(O)C(O)CO)nc2n(C)c1=O (stereo not drawn),109%,95.1%,97%,101%,115%,106%,103%,93.6%,105%,106%,99.6%,92.6%,97.3%,100%,93.2%,104%,99.7%,102%,100%
NC(=S)N/N=C/c1ccc(OCc2ccccc2)cc1,85.3%,43.7%,56.2%,69.9%,52.4%,80.9%,96%,60.7%,71.6%,47.8%,47.7%,67.8%,73.1%,71.8%,64.2%,86.4%,61.8%,82.1%,80%
CCCC(=O)Oc1ccc(/C(=C(/CC)Cc2ccccc2)c2ccc(OCCN3CCCC3)cc2)cc1,87%,2.42% (active),91.4%,78.2%,68.2%,67.4%,100%,87.6%,63.9%,41.8%,16.5%,62.5%,94.2%,49%,70%,66.2%,23.7%,25.2%,-19.8% (active)
C/C(=C(/c1ccc(O)cc1)c1ccc(OCCN(C)C)cc1)c1ccccc1,98.1%,36.6%,79.9%,85.2%,69.3%,83.3%,98.1%,78.1%,65.1%,73.9%,22.1%,53.4%,96.1%,70.5%,80.3%,75.1%,36.8%,82.8%,45.3%
Cc1cc(OCc2ccc(C(F)(F)F)cc2)c2c(c1)C(=O)C=C(NCCN1CCCC1)C2=O,76.2%,-8.28% (active),-45.4% (active),74.7%,53.6%,69%,64.1%,-92.4% (active),-84.9% (active),31.2%,9.81% (active),76.4%,79.8%,22.3%,66%,-35.7% (active),86.8%,-52.9% (active),-84.1% (active)
CS(CCCCN=C=S)=NC(=O)c1c(F)c(F)c(F)c(F)c1F (stereo not drawn),41.4%,22.5%,44.8%,67.9%,41.9%,86.8%,102%,61.5%,62.8%,37.3%,57.6%,74.3%,91.9%,80.3%,95.8%,96.1%,51.9%,28.3%,85.9%
COc1cnc2c(c1)C(=O)c1c-2n(CCCN2CCN(C)CC2)c(=O)c2cc([N+](=O)[O-])ccc12,-42.5% (active),-50.8% (active),-72.9% (active),-72.3% (active),84.2%,-60.7% (active),-80.8% (active),-37.6% (active),-85.2% (active),-61.2% (active),-79.4% (active),-93.2% (active),-20.6% (active),-81.2% (active),4.16% (active),-97.5% (active),-77.9% (active),-90.7% (active),-80.6% (active)
CS(=O)CCCCCN=C=S (stereo not drawn),9.76% (active),-0.259% (active),-11.5% (active),9.17% (active),-34.7% (active),8.94% (active),51%,-6.89% (active),8.73% (active),-16.9% (active),-13.3% (active),29.5%,28%,9.01% (active),32.4%,12.1%,-8.14% (active),-38.7% (active),6.92% (active)
O=C(CCCCN1CCOCC1)Nc1ccc(Cn2nnc3c2C(=O)c2nnn(Cc4ccc(NC(=O)CCCCN5CCOCC5)cc4)c2C3=O)cc1,-88.6% (active),6.24% (active),-86% (active),-1.55% (active),-67.4% (active),-35.5% (active),-87.7% (active),-77.2% (active),-90.3% (active),-37% (active),-28.6% (active),-92.3% (active),-86.2% (active),-85.2% (active),0.413% (active),-95.8% (active),-80% (active),-23.2% (active),-54.9% (active)
